Compound activity as filed in PubChem.
Hits are enriched below; roughly 4.7% of the tested compounds scored in any of these assays.
GDH-TPI counter = counter-screen for M. tuberculosis FBA inhibitors: GDH-TPI coupled enzymes | GDH-TPI coupled enzyme counterscreen, NADH absorbance | inhibition, % at 4.8 µM | 360,000 compounds, 1.2% hits | AID 588335;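 note: 0% = DMSO wells and 100% = wells lacking the enzyme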
DUSP3 inh = inhibitors of human VHR1 phosphatase (DUSP3); P51452; recombinant VHR phosphatase, pNPP absorbance; inhibition, % at 13.3 µM; 290,000 compounds, 0.52% hits; in the data active = inhibition above about 50%
Target sequence (P51452 whole entry, looked up): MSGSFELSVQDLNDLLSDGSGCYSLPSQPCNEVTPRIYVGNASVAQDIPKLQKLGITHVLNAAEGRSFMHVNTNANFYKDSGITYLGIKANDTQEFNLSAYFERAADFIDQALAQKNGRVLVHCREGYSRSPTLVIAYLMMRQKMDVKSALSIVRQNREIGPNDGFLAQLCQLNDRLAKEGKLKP
RecA intein inh = Mtb RecA intein splicing inhibition; P9WHJ3; cell-free RecA intein splicing, fluorescence; inhibition, % (concentration not given with the values); 290,000 compounds, 0.75% hits; AID 2221; in the data active = inhibition above about 30%;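 note: 0% = vehicle wells and 100% = reference inhibitor control wells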
SARS 3CLpro inh = SARS-CoV 3CLpro protease inhibition; P0C6X7; recombinant SARS-CoV 3CLpro, quenched FRET peptide cleavage; inhibition, % at 6 µM; 290,000 compounds, 0.14% hits; in the data active = inhibition above about 12%
Mtb FBA inh = inhibits M. tuberculosis FBA enzyme; P9WQA3; purified M. tuberculosis FBA, fluorescence read-out; inhibition, % at 1 µM; 360,000 compounds, 2.3% hits; in the data active = inhibition above about 27%;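 note: 0% = vehicle and 100% = reference inhibitor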
Target sequence (P9WQA3 whole entry, looked up): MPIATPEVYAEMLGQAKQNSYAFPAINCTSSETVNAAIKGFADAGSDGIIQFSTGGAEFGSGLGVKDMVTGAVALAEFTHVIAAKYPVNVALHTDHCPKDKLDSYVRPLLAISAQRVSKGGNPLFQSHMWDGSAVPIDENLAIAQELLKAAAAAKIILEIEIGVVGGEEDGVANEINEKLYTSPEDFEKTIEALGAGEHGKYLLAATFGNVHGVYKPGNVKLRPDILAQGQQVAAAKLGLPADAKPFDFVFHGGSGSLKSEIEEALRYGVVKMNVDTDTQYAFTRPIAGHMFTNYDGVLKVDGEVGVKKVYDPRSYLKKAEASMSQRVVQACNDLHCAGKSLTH
CCHF vOTU inh-1 = blocks the CCHF virus ovarian tumor domain protease; CCHFV vOTU protease, Pep-AMC fluorescence; inhibition, % at 11.5 µM; 370,000 compounds, 0.55% hits; AID 651958; note: 0% = vehicle wells with enzyme and 100% = no enzyme wells
CCHF vOTU inh-2 = confirmation of CCHF virus vOTU protease inhibitors; shares compounds with CCHF vOTU inh-1; Recombinant CCHFV vOTU, Pep-AMC fluorescence; inhibition, % at 11.5 µM; 1,900 compounds, 17% hits
Starred values were filed as active, the others as inactive. Cut-off read from the data, not from the text of the source, unless noted: active = inhibition above about 30%; inactive = the rest.

For COc1ccc(N2C(=O)C(Cl)=C(Nc3ccccc3OC)C2=O)cc1 the results were GDH-TPI counter 18, DUSP3 inh 26, RecA intein inh 0, SARS 3CLpro inh 1, Mtb FBA inh -3, CCHF vOTU inh-1 36* and CCHF vOTU inh-2 -5.
C/C(=N\NC(=O)c1ccccc1C)c1cccc([N+](=O)[O-])c1 was read as GDH-TPI counter 10, DUSP3 inh 14, RecA intein inh -2, SARS 3CLpro inh -3, Mtb FBA inh 0 and CCHF vOTU inh-1 -6.
Screening C[n+]1c(-c2ccccc2)cc2c(=Cc3ccccc3)c3ccccc3n21 returned GDH-TPI counter 13, Mtb FBA inh 2, CCHF vOTU inh-1 83* and CCHF vOTU inh-2 78*.
Screening CC(=O)Nc1ccc(-c2ccnc3c2CC(C)(C(=O)NCc2ccco2)O3)cc1 (configuration not stated) returned GDH-TPI counter 7, Mtb FBA inh 10 and CCHF vOTU inh-1 -8.
`CCCCCCCCN1C(=O)[C@H](CC(=O)N2CCSCC2)C[C@@]2(C(=O)OCC)CCCC=C12` gave CCHF vOTU inh-1 39* and CCHF vOTU inh-2 3.
Screening CCOC(=O)[C@]12CCCCC/C=C\1N(CCc1ccc(Cl)cc1)C(=O)[C@H]2CC(=O)NCc1cccs1 returned CCHF vOTU inh-1 8.
Screening COC(=O)c1c(C)c2c(C)cc3ccccn3c-2c1C(=O)OC returned GDH-TPI counter 20, DUSP3 inh -4, RecA intein inh -6, SARS 3CLpro inh 1, Mtb FBA inh 2 and CCHF vOTU inh-1 4.
For CC(=O)O[C@@H]1C=C[C@@H](C#Cc2ccc(C(C)(C)C)cc2)O[C@@H]1COC(=O)Nc1ccccc1 the results were CCHF vOTU inh-1 34* and CCHF vOTU inh-2 -8.
Screening O=C(O)CC1S/C(=N/N=C/c2ccc(-c3ccc(Cl)cc3[N+](=O)[O-])o2)NC1=O (configuration not stated) returned GDH-TPI counter 33*, DUSP3 inh 24, RecA intein inh 70*, SARS 3CLpro inh 5, Mtb FBA inh -3, CCHF vOTU inh-1 36* and CCHF vOTU inh-2 15.
Cc1ccc(S(=O)(=O)Nc2ccc3cc([N+](=O)[O-])ccc3c2[N+](=O)[O-])cc1 was read as GDH-TPI counter 4, Mtb FBA inh -6, CCHF vOTU inh-1 31* and CCHF vOTU inh-2 23.
`CCCCc1c(-c2ccc(F)cc2F)ncn1CCc1ccccc1OC` gave CCHF vOTU inh-1 40* and CCHF vOTU inh-2 5.
COc1ccc(C(=O)NNC(=S)NC(=O)/C=C/c2cccs2)cc1 was read as GDH-TPI counter 0, DUSP3 inh 35, RecA intein inh 3, SARS 3CLpro inh 1, Mtb FBA inh 0 and CCHF vOTU inh-1 9.
CN=C(Nc1ccc(Cl)cc1)c1ccc(C(F)(F)F)cc1 was read as GDH-TPI counter 5, DUSP3 inh 37, RecA intein inh -1, SARS 3CLpro inh 0, Mtb FBA inh 1, CCHF vOTU inh-1 36* and CCHF vOTU inh-2 -5.
`COc1cccc(-c2cc(C(=O)NCc3ccco3)c3ccccc3n2)c1` gave GDH-TPI counter 16, DUSP3 inh 18, RecA intein inh 1, SARS 3CLpro inh -5, Mtb FBA inh 6 and CCHF vOTU inh-1 2.
Screening COc1cc(COC(=O)Oc2ccc(CNC(C)=O)cc2OC)c([N+](=O)[O-])cc1OC returned GDH-TPI counter 6, RecA intein inh -4, Mtb FBA inh 0, CCHF vOTU inh-1 31* and CCHF vOTU inh-2 -11.
For CCOc1ccc2c(c1)C(C)=CC(C)(C)N2 the results were GDH-TPI counter 1, Mtb FBA inh 6, CCHF vOTU inh-1 40* and CCHF vOTU inh-2 -105.
Screening COc1cccc(C(=O)N/N=c2/oc3ccccc3cc2C(N)=O)c1 returned GDH-TPI counter 19, DUSP3 inh 24, RecA intein inh 0, SARS 3CLpro inh -1, Mtb FBA inh -3 and CCHF vOTU inh-1 11.
For C=CCc1ccc(OCCCNCc2ccccc2)c(OC)c1 the results were GDH-TPI counter 25, DUSP3 inh 24, RecA intein inh 2, SARS 3CLpro inh -1, Mtb FBA inh 3, CCHF vOTU inh-1 31* and CCHF vOTU inh-2 -5.
Screening CCOc1ccc(NC2=CC(=O)C(=O)c3ccccc32)cc1 returned GDH-TPI counter 8, Mtb FBA inh -4, CCHF vOTU inh-1 91* and CCHF vOTU inh-2 45*.
CCCCCCCCN1C(=O)[C@H](CC(=O)N2CCN(C(=O)C3CC3)CC2)C[C@@]2(C(=O)OC)CC(C)(C)CC=C12 was read as CCHF vOTU inh-1 31* and CCHF vOTU inh-2 19.
O=C(NCc1ccc2c(c1)OCO2)C1CCCCC1 was read as GDH-TPI counter -11, DUSP3 inh 27, RecA intein inh -1, SARS 3CLpro inh -6, Mtb FBA inh -1 and CCHF vOTU inh-1 -7.
Screening CC(C)CCCCCCNC(=S)Nc1ccc(S(=O)(=O)N2CCOCC2)cc1 returned GDH-TPI counter 9, DUSP3 inh -7, RecA intein inh 1, SARS 3CLpro inh 6, Mtb FBA inh -1, CCHF vOTU inh-1 31* and CCHF vOTU inh-2 11.
Screening COc1ccc2nc3oc(C(=O)Nc4ccc(OC)c(OC)c4)cc3cc2c1 returned GDH-TPI counter 3, DUSP3 inh 12, RecA intein inh -18, SARS 3CLpro inh 0, Mtb FBA inh 18 and CCHF vOTU inh-1 -6.
`Cc1ccc(C)c(N2N=C(C(=O)Nc3ccc(N4CCOCC4)cc3)CCC2=O)c1` gave GDH-TPI counter -3, Mtb FBA inh -3 and CCHF vOTU inh-1 -3.
Screening CC(=O)Nc1nc2ccccc2n1CCN1CCOCC1 returned GDH-TPI counter -6, DUSP3 inh 14, RecA intein inh -1, SARS 3CLpro inh 4, Mtb FBA inh 0 and CCHF vOTU inh-1 8.
Screening CC1=C(C(=O)OCC(C)C)C2(O)C(=O)c3ccccc3C2(O)N1 (configuration not stated) returned GDH-TPI counter 0, DUSP3 inh 10, RecA intein inh 20, SARS 3CLpro inh -2, Mtb FBA inh -3, CCHF vOTU inh-1 30* and CCHF vOTU inh-2 -18.
Screening COc1cc(-c2nnc(SCC(=O)NN=Cc3c[nH]c4ccccc34)n2-c2ccccc2)cc(OC)c1OC returned CCHF vOTU inh-1 12.
Screening COc1ccc(OC)c(-c2nnc3n2N=C(c2ccc(OC)c(OC4CCCC4)c2)CS3)c1 returned GDH-TPI counter 32*, Mtb FBA inh 5, CCHF vOTU inh-1 32* and CCHF vOTU inh-2 23.
For CC(Nc1ccccc1N1CCCCC1)C(=O)N1CCc2ccccc21 (configuration not stated) the results were GDH-TPI counter -3, DUSP3 inh 4, RecA intein inh 2, SARS 3CLpro inh 2, Mtb FBA inh 0 and CCHF vOTU inh-1 2.
For Cn1c(SCC(=O)Nc2ccc3c(c2)OCCO3)nnc1-c1ccncc1 the results were GDH-TPI counter -2, DUSP3 inh 38, RecA intein inh 3, SARS 3CLpro inh 5, Mtb FBA inh 1 and CCHF vOTU inh-1 -8.
